In PubChem BioAssay AID1159580 (chemical genetic matrix, 2015):
“And” between values parts separate entries of the source, which are not always exact repeats. Equal entries are not always repeated. The whole screen tested about 5,500 compounds, of which about 2,000 (36%) were called active. Inconclusive results (about 18%) are left out. Cut-off read from the data, not from the text of the source: active = normalized growth mostly below about 0.91 (no sharp cut-off); inconclusive = no clear call, values can overlap the other calls; inactive = mostly above about 0.92. This is one part of the list.

Experiment: chemical genetic growth profiling, strain panel (AID 1159580);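 note: tested at 20 µM; growth read once vehicle control cultures reached saturation at 30 °C; 1 = growth at the plate median or of vehicle wells; lower values mean less growth of the strain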
Conditions: S. cerevisiae deletion strains, growth OD

Measured: normalized growth

Clc1ccccc1C(c1ccccc1)(c1ccccc1)n1ccnc1
active: locus YAL013W, strain DEP1, hits give low values 0.0556 and 0.0854 | locus YAL021C, strain ccr4, hits give low values 0.0659 | locus YAL026C, strain drs2, hits give low values 0.0665 | locus YAL030W, strain snc1, hits give low values 0.0563 | locus YAL040C, strain CLN3, hits give low values 0.613 | locus YBL061C, strain skt5, hits give low values 0.0604 | locus YBR009C, strain hhf1, hits give low values 0.0704 | locus YBR021W, strain FUR4, hits give low values 0.0896 | locus YBR023C, strain chs3, hits give low values 0.0661 | locus YBR171W, strain sec66, hits give low values 0.0777 | locus YBR229C, strain ROT2, hits give low values 0.0472 | locus YBR231C, strain swc5, hits give low values 0.0624 | locus YBR279W, strain paf1, hits give low values 0.0598 | locus YCL011C, strain gbp2, hits give low values 0.0573 | locus YCL016C, strain dcc1, hits give low values 0.066 | locus YCL029C, strain bik1, hits give low values 0.0623 | locus YCL061C, strain MRC1, hits give low values 0.0642 | locus YCL069W, strain vba3, hits give low values 0.0627 | locus YCR088W, strain abp1, hits give low values 0.0657 | locus YDL005C, strain med2, hits give low values 0.0759 | locus YDL035C, strain GPR1, hits give low values 0.0497 | locus YDL040C, strain nat1, hits give low values 0.058 | locus YDL074C, strain BRE1, hits give low values 0.0785 | locus YDL101C, strain DUN1, hits give low values 0.0582 | locus YDL134C, strain PPH21, hits give low values 0.0506 | locus YDL185W, strain tfp1, hits give low values 0.0604 | locus YDL192W, strain arf1, hits give low values 0.0622 | locus YDR001C, strain nth1, hits give low values 0.0587 | locus YDR069C, strain doa4, hits give low values 0.0629 | locus YDR101C, strain arx1, hits give low values 0.0588 | locus YDR137W, strain rgp1, hits give low values 0.103 | locus YDR150W, strain NUM1, hits give low values 0.0555 | locus YDR159W, strain sac3, hits give low values 0.0888 | locus YDR162C, strain NBP2, hits give low values 0.0501 | locus YDR195W, strain ref2 0.125 | locus YDR297W, strain sur2, hits give low values 0.0578 | locus YDR318W, strain mcm21, hits give low values 0.0626 | locus YDR334W, strain swr1, hits give low values 0.0633 | locus YDR335W, strain msn5, hits give low values 0.0619 | locus YDR388W, hits give low values 0.0576 | locus YDR392W, strain spt3, hits give low values 0.0716 | locus YDR502C, strain sam2, hits give low values 0.0632 | locus YEL003W, strain gim4, hits give low values 0.0556 | locus YEL037C, strain rad23, hits give low values 0.0574 | locus YEL061C, strain CIN8 (second series), hits give low values 0.0638 | locus YEL061C, strain CIN8, hits give low values 0.0506 | locus YER002W, strain NOP16, hits give low values 0.0949 | locus YER015W, strain faa2, hits give low values 0.0658 | locus YER016W, strain bim1, hits give low values 0.0637 | locus YER110C, hits give low values 0.0769 | locus YER111C, strain swi4, hits give low values 0.0727 | locus YER155C, strain BEM2 (second series), hits give low values 0.0917 | locus YER155C, strain BEM2, hits give low values 0.0644 | locus YER167W, strain BCK2, hits give low values 0.0514 | locus YFR010W, strain ubp6, hits give low values 0.0718 | locus YGL078C, strain dbp3, hits give low values 0.0828 | locus YGL086W, strain mad1, hits give low values 0.0584 | locus YGL167C, strain pmr1, hits give low values 0.0741 | locus YGL173C, strain kem1, hits give low values 0.07 | locus YGL227W, strain vid30, hits give low values 0.0633 | locus YGL240W, strain doc1, hits give low values 0.0729 | locus YGL248W, strain PDE1, hits give low values 0.0484 | locus YGL253W, strain hxk2, hits give low values 0.0556 | locus YGR078C, strain PAC10, hits give low values 0.0496 | locus YGR135W, strain pre9, hits give low values 0.0631 | locus YGR252W, strain gcn5, hits give low values 0.165 | locus YHR013C, strain ard1, hits give low values 0.105 | locus YHR027C, strain rpn1, hits give low values 0.0633 | locus YHR030C, strain SLT2, hits give low values 0.0505 and 0.1 | locus YHR079C, strain IRE1 (second series), hits give low values 0.0577 | locus YHR079C, strain IRE1, hits give low values 0.135 | locus YHR094C, strain hxt1, hits give low values 0.059 | locus YHR129C, strain ARP1, hits give low values 0.0557 | locus YHR142W, strain chs7, hits give low values 0.0738 | locus YHR200W, strain rpn10, hits give low values 0.0614 | locus YIL066C, strain RNR3, hits give low values 0.0483 | locus YIL073C, strain SPO22, hits give low values 0.112 | locus YIL125W, strain kgd1, hits give low values 0.0895 | locus YIR030C, strain dcg1, hits give low values 0.0606 | locus YJL092W, strain hpr5, hits give low values 0.0611 | locus YJL095W, strain BCK1 (second series), hits give low values 0.059 | locus YJL095W, strain BCK1, hits give low values 0.0611 and 0.105 | locus YJL115W, strain asf1, hits give low values 0.0739 | locus YJL129C, strain trk1, hits give low values 0.0834 | locus YJL134W, strain LCB3, hits give low values 0.0474 | locus YJL154C, strain vps35, hits give low values 0.0614 | locus YJL164C, strain tpk1, hits give low values 0.0678 | locus YJL166W, strain qcr8, hits give low values 0.064 | locus YJL168C, strain set2, hits give low values 0.0596 | locus YJL187C, strain SWE1 (second series), hits give low values 0.0488 | locus YJR043C, strain POL32, hits give low values 0.0648
